Potency and affinity values are given separately. Activity calls are given as the source filed them. A call without a number means that no potency is given here. How the calls were made is not given here.

The nature of the experiment: HepG2 cell cytotoxicity, dose response, cytotoxicity control, plate reader, cherry-pick, antagonist series (AID 743416). Conditions: series mostly up to 26 µM.
Regarding `O=C(CCCc1ccccc1)Nc1cccc(C(=O)O)c1`, the call was inactive.
Then `Cc1c(C)c2ccc(OCC(=O)Nc3nccs3)cc2oc1=O`, with “inactive”; and `C=CCNC(=O)c1c(Cl)nc(C)c([N+](=O)[O-])c1C`, with “inactive”.
`Cc1ccccc1C(=O)Nc1nnc(-c2ccco2)s1`: the result was inactive.
Then `Cc1ccc2nc(-c3ccc(NC(=O)c4cccnc4)cc3)oc2c1`, with “inactive”; and `CN(C)c1ccc(-c2nc3cc(N)ccc3o2)cc1`, with “inactive”; and `Cc1nc2c(OCCC3CCCCC3)cccn2c1N(C)C(=O)CCC1CCCC1`, with “inactive”.
Then `COc1ccc(-n2sc3ccc(F)cc3c2=O)cc1`, with “inactive”.

The record behind these values is PubChem BioAssay.
